Screening data: PubChem, National Center for Advancing Translational Sciences (NCATS)
D3 ag – qHTS of D3 Dopamine Receptor Agonist: qHTS | D(3) dopamine receptor (Homo sapiens), P35462 | D3R DiscoveRx beta-arrestin cells, luminescence, 90 min | max activation, % | 410,000 compounds, 0.58% hits | AID 652048, 2013; in the data active = max activation above about 30%; also: 0% is about no effect
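Cells at 1500/well, incubated overnight, then treated with pinned compounds (dopamine as control) for 90 min at 37 degrees C. DiscoveRx reagent added for 30 - 60 minutes at room temperature; luminescence read.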
D1 antagonist – Antagonist of Human D 1 Dopamine Receptor: qHTS. HEK293 TREx D1 cells, calcium flux, dopamine EC80; active compounds read low. activity change, negative = inhibition, % at 10 µM. 360,000 compounds, 3.2% hits; in the data active = activity change below about -30%; also: % is scaled to controls: 0 for no effect and ±100 for the full control effect
Target sequence (P21728 whole entry, looked up): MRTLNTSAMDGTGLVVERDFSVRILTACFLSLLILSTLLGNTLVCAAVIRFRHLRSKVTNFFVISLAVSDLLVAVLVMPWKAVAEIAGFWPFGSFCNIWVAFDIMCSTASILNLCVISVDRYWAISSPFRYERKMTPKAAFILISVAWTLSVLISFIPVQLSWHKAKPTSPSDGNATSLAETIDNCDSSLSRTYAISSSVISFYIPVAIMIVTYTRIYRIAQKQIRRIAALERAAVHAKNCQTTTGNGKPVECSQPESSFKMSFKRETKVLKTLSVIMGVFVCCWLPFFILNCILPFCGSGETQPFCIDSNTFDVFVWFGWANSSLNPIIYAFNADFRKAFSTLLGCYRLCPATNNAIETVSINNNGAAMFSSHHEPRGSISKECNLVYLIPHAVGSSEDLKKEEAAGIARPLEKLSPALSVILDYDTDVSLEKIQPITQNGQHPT
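Antagonism measured as reduced calcium response to an EC80 dopamine addition following 180 s compound pre-read; cells were inducible HEK293 Trex D1 plated overnight at 30 C, read kinetically at 1 cycle/sec.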
D3 antag – qHTS of D3 Dopamine Receptor Antagonist: qHTS; AID 652054, 2013; 360,000 compounds, 2.5% hits; max response, negative = inhibition, %; D3R cells, DiscoveRx beta-arrestin luminescence, antagonist mode; active compounds read low; in the data active = max response below about -50%; inconclusive = no clear call, values can overlap the other calls; also: % is scaled to controls: 0 for no effect and ±100 for the full control effect
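Cells plated overnight at 1500 cells/well, then exposed to library compounds with dopamine controls for 90 minutes at 37 degrees C. DiscoveRx reagent added for 30–60 minutes at room temperature; luminescence read, quantitative HTS format.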
D1 agonist – Allosteric Agonists of the Human D1 Dopamine Receptor: qHTS | HEK293 T-REx D1 cells, calcium flux, agonist mode | activation, % at 2 µM | 360,000 compounds, 1% hits; in the data active = activation above about 30%; also: 0% is about no effect
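Agonism was scored from calcium flux recorded over 180 s (1 read/s) after pintool compound addition, following a 10-cycle baseline. Cells were inducible force-coupled HEK293 TREx D1, plated overnight at 30 C and loaded with no-wash calcium dye.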
D1 PAM – Potentiators of Human D1 Dopamine Receptor: qHTS. D(1A) dopamine receptor (Homo sapiens), P21728. HEK293 TREx D1 cells, calcium flux, dopamine EC20 potentiation. potentiation, % at 10 µM. 360,000 compounds, 0.036% hits. AID 504651, 2011; in the data active = potentiation above about 30%; also: 0% is about no effect
* = called active by the depositor; ? = inconclusive; . = no result given. This is a sample that favours compounds with a hit; in the whole collection about 6% have one here.

SMILES	D3 ag	D1 antagonist	D3 antag	D1 agonist	D1 PAM
COC(=O)c1ccc(NC(=O)c2c(NCc3ccc(C)o3)sc3c2CCCC3)cc1	-12	4	.	2	-3
CCOc1ccc(CCN2C(=O)C(=O)N([C@@H](CC(C)C)CN3CCC[C@@H]3CN3C(=O)C(=O)NC[C@@H]3CC(C)C)C[C@@H]2Cc2ccccc2)cc1	-3	.	-16	.	.
Cc1cc(C(=O)Nc2cnc3ccccc3c2)ccc1[N+](=O)[O-]	-1	-60*	5	1	0
Cc1ccc(NC(=O)c2cc(S(=O)(=O)N3CCCc4ccccc43)ccc2F)cc1F	-8	-31*	.	6	-3
COc1ccc(-c2nc(C)c(CCNC(=O)c3ccco3)s2)cc1	3	16	.	1	2
CCOC(=O)C1=NN(c2ccccc2)C2C(=O)N(c3ccccc3OC)C(=O)C12 (centres undefined)	-1	11	-1	5	3
Cc1ccc(CNC(=O)CCc2ccc(S(=O)(=O)NCC(C)C)cc2)cc1	-7	7	-51*	2	-2
Cc1ccc(Nc2nc(N)c([N+](=O)[O-])c(N3CCOCC3)n2)cc1C	-5	0	-19	28	-9
CC[C@]12c3[nH]c4ccc(OC)cc4c3CCN1C(=O)C(CC(=O)NCCCn1ccnc1)C[C@@H]2C(=O)N1CCN(C(=O)c2ccco2)CC1 (some centres undefined)	28	.	38	.	.
COc1ccc(NC(=O)C2Cc3ccccc3CN2S(=O)(=O)c2ccccc2)cc1OC (centres undefined)	-6	-59*	.	1	0
O=C(NCc1ccccc1CN1CCCC1)c1ccc(S(=O)(=O)Nc2ccccc2)cc1	-10	.	-59*	.	.
CC(=O)NC1=NN(C(C)=O)C(C)(c2cccs2)S1 (centres undefined)	-12	-4	-19	1	9
O=[N+]([O-])c1cnc(Sc2ccncn2)s1	-27	4	-125*	-1	6
COc1cccc(OC2(C)CCN(Cc3cccn3-c3nccs3)C2)c1 (centres undefined)	-11	.	-15	.	.
O=C(/C=C/c1cn(CC(O)CN2CCCCCC2)c2ccccc12)c1ccccc1 (centres undefined)	-15	-5	.	54*	-5
Clc1ccccc1OCCCCN1CCCC1	-29	8	-85*	2	-10
CCOC(=O)CC(NC(=O)CCc1c(C)nc2cc(-c3ccccc3)nn2c1C)c1ccc(C)cc1 (centres undefined)	-13	-13	.	11	-7
COc1cccc(NC(=O)CSc2nc(O)c(C/C=C/c3ccccc3)c(=O)[nH]2)c1	-8	4	.	0	0
O=[N+]([O-])c1ccc(O)c2cccnc12	-3	3	-26	2	-3
Cc1nn2c(NCCCN(C)C)c3c(nc2c1-c1ccccc1)CCC3	2	9	7	1	-12
COc1ccc(CCC(=O)Nc2cccc(S(=O)(=O)N3CCCC3)c2)cc1OC	-3	-18	-1	3	-1
CNC(=O)NC(=S)NC(=O)c1ccc(OC)cc1	-7	-9	-72*	1	-5
Cc1ccc(S(=O)(=O)c2nc(-c3ccccc3)oc2NCCCN2CCOCC2)cc1	-16	12	-76*	2	7
COc1ccccc1N1CCN(c2nc3ccccc3n3cnnc23)CC1	2	-21	.	-2	-2
CC1CCN(CCn2c(=S)[nH]c3cc4c(cc3c2=O)OCO4)CC1	-17	4	?	1	3
SMILES	D3 ag	D1 antagonist	D3 antag	D1 agonist	D1 PAM
COC(=O)c1ccc(NC(=O)CN2CCN(c3ccc(Cl)cc3)CC2)cc1	-14	1	0	10	-8
COc1ccccc1N1CCN(C(=O)c2cc(-c3ccc4c(c3)OCO4)on2)CC1	2	-5	22	1	-4
CCOC(=O)CCc1c(C)nc(SCCN2CCCC2)c(C#N)c1C	-8	7	-56*	4	-5
COc1ccc(Cl)cc1NC(=O)Cn1cnc2sc(C)c(S(=O)(=O)N3CCN(c4ccccc4OC)CC3)c2c1=O	3	6	.	1	1
CCN1C(=O)[C@H]2[C@@H](c3ccc(C)cc3)N3C(=O)N(c4ccc(C)cc4)C(=O)[C@@]3(Cc3ccccc3)[C@H]2C1=O	48*	-15	43	3	-8
COc1ccc(CNC(=O)CC2Sc3ccccc3NC2=O)cc1 (centres undefined)	0	-9	17	5	0
O=C(Nc1ccc(N2CCN(C(=O)c3ccco3)CC2)cc1)c1ccccc1	-3	-56*	13	1	2
CC1CCN(CCCNC(=O)c2coc3nc4ccccc4nc23)CC1	-1	-4	-78*	0	-4
CCc1ccc(C(=O)Nc2ccc3nc(C)ccc3c2)cc1	-12	-31*	5	2	-10
CCCc1cc(NCCCN(C)C)n2c(nc3ccccc32)c1C#N	0	-38*	10	1	-7
COc1ccc(F)c(CN2CCC(CO)(Cc3cccc(C(F)(F)F)c3)CC2)c1	-20	5	-15	7	-1
Cc1ccc(NC(=O)CN2CCCN(Cc3cc(C)ccc3C)S2(=O)=O)c(Cl)c1	-2	2	.	5	-1
Cc1ccc(Cl)cc1-c1cc(C(=O)NCc2ccc(C(F)(F)F)cc2)[nH]n1	-11	.	-54*	.	.
Cc1ccc(NC(=O)CN2C(=O)CCc3cc(S(=O)(=O)N4CCOCC4)ccc32)cc1F	-4	1	.	1	0
O=C(O)c1c(-c2ccccc2)oc2ccc(OCc3c(F)cccc3Cl)cc12	1	0	.	36*	1
Cc1ccc(CNC(=O)Cc2c(C)c3c(cc(C)c4c(C)coc43)oc2=O)cc1	-7	5	.	0	-1
CCc1ccccc1N1CC(c2nc3ccccc3n2CCC2CCCCC2)CC1=O (centres undefined)	-17	26	.	12	4
CCc1cc(C(=O)Cc2cnn(-c3ccccc3)c2)c(O)cc1O	-7	0	-13	38*	-7
CC1(C)CC(=O)C2=C(C1)NC(=O)CC2c1cc(F)ccc1F (centres undefined)	-2	-12	0	2	-10
CCS(=O)(=O)N1CCC(C(=O)NCc2ccccc2OC)CC1	8	-43*	2	-1	-2
O=C(CNC(=O)c1cccc(F)c1)N/N=C/c1cc(Br)ccc1OC(=O)/C=C/c1ccco1	-7	0	-25	3	-3
CCOC(=O)C1=C(COC(=O)/C=C/c2cc(OC)c(OC)c(OC)c2)NC(=O)NC1C (centres undefined)	14	-39*	14	1	-5
